Of roughly 7,900 targets only a part is listed; those with a hit were picked by preference. About 0.6% of all pairs of compound and target were hits.
compound: C/C(=N\NC(=O)C1=CC(=CC=C1)S(=O)(=O)N2CCOCC2)/C3=C(C=CC(=C3)Cl)O; assay: log2 fold change, soluble protein after heating vs DMSO (PISA); higher = thermal stabilisation; K562 cells, 10 uM, 30 min; active = over 0.2 and 3.5 SD of the protein, either way, in both replicates (recomputed)
Outline: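 Soluble protein was quantified by TMTpro 16plex LC-MS/MS after channel sums were equalised. It was obtained as the supernatant after 21,000xg for 90 min from pooled aliquots of K562 cells (2×10^6 cells/mL, 10 μM compound, 30 min) heated for 3 min across 48°C-58°C and extracted in PBS with 0.5% NP-40 at 4°C. Thermal stability values are relative to control samples and come from duplicates. They are given as log2 fold changes.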

Sequence of UniProt P14635 (P14635 whole entry, looked up): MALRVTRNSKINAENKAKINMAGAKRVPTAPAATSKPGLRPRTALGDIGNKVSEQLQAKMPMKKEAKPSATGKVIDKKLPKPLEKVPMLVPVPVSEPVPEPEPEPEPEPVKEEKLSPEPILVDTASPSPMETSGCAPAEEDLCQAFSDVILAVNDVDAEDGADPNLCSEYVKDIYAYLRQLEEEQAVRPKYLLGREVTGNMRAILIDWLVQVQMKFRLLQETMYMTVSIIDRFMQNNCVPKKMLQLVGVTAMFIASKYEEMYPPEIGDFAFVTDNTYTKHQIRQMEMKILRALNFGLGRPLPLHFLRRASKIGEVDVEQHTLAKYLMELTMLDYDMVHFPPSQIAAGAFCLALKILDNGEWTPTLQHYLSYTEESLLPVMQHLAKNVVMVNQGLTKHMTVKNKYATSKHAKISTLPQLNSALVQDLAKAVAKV
Sequence of UniProt Q13057 (Q13057 whole entry, looked up): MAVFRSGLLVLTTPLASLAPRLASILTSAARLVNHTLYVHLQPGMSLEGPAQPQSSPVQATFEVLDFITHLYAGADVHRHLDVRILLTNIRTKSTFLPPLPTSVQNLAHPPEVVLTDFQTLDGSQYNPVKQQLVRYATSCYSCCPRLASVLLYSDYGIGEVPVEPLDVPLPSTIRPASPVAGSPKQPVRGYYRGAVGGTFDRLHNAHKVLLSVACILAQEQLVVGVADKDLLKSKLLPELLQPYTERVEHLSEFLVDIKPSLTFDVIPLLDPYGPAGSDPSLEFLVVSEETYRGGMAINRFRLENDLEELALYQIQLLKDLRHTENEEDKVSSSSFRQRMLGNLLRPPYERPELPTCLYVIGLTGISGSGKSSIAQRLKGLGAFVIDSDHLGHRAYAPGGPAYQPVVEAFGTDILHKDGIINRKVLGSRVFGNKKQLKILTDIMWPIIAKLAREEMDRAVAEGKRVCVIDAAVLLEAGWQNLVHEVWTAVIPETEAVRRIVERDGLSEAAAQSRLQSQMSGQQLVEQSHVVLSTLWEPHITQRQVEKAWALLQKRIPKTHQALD
Sequence of UniProt O43405 (O43405 whole entry, looked up): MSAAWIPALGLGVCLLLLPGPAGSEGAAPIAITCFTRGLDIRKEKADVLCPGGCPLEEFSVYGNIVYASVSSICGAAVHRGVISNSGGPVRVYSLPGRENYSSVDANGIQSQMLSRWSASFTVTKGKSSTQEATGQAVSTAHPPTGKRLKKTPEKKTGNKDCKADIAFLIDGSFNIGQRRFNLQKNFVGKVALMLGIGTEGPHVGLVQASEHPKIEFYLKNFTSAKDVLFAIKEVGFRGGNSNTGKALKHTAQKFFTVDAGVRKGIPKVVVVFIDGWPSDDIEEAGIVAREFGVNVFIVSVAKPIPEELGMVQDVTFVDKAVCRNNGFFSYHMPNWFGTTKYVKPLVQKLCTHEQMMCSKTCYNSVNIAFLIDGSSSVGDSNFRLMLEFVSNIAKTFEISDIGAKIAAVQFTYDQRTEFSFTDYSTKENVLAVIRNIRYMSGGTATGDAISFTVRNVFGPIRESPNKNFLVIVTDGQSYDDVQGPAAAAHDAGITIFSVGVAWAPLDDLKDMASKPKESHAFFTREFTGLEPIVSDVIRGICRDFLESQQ
Sequence of UniProt P42574 (P42574 whole entry, looked up): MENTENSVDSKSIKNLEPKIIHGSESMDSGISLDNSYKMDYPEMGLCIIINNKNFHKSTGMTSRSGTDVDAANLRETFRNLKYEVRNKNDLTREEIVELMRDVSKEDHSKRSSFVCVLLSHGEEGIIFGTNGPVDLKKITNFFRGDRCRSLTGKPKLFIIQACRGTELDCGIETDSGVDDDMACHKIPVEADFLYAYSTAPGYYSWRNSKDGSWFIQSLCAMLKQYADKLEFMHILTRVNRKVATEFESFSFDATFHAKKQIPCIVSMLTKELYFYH
Sequence of UniProt P67870 (P67870 whole entry, looked up): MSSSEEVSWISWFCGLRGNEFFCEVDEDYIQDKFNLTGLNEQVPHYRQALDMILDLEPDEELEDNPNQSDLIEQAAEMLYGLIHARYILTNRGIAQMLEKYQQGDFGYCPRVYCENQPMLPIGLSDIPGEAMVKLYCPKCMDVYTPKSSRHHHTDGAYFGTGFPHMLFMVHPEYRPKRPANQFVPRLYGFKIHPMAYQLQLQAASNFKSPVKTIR
Sequence of UniProt Q00534 (Q00534 whole entry, looked up): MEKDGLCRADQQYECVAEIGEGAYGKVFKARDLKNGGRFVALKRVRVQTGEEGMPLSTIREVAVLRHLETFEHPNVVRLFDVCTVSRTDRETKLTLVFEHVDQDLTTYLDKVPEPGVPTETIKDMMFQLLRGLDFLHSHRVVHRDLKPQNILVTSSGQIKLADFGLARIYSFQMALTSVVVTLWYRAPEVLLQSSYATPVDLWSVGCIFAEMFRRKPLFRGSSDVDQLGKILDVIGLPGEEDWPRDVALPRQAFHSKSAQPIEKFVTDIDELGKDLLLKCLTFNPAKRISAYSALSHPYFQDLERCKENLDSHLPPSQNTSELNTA
Sequence of UniProt Q9Y6H1 (Q9Y6H1 whole entry, looked up): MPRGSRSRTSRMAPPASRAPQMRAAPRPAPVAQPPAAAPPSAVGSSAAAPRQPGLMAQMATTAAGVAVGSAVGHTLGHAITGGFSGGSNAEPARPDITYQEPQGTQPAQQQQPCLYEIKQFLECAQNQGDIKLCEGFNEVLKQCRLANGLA
Sequence of UniProt Q12873 (Q12873 whole entry, looked up): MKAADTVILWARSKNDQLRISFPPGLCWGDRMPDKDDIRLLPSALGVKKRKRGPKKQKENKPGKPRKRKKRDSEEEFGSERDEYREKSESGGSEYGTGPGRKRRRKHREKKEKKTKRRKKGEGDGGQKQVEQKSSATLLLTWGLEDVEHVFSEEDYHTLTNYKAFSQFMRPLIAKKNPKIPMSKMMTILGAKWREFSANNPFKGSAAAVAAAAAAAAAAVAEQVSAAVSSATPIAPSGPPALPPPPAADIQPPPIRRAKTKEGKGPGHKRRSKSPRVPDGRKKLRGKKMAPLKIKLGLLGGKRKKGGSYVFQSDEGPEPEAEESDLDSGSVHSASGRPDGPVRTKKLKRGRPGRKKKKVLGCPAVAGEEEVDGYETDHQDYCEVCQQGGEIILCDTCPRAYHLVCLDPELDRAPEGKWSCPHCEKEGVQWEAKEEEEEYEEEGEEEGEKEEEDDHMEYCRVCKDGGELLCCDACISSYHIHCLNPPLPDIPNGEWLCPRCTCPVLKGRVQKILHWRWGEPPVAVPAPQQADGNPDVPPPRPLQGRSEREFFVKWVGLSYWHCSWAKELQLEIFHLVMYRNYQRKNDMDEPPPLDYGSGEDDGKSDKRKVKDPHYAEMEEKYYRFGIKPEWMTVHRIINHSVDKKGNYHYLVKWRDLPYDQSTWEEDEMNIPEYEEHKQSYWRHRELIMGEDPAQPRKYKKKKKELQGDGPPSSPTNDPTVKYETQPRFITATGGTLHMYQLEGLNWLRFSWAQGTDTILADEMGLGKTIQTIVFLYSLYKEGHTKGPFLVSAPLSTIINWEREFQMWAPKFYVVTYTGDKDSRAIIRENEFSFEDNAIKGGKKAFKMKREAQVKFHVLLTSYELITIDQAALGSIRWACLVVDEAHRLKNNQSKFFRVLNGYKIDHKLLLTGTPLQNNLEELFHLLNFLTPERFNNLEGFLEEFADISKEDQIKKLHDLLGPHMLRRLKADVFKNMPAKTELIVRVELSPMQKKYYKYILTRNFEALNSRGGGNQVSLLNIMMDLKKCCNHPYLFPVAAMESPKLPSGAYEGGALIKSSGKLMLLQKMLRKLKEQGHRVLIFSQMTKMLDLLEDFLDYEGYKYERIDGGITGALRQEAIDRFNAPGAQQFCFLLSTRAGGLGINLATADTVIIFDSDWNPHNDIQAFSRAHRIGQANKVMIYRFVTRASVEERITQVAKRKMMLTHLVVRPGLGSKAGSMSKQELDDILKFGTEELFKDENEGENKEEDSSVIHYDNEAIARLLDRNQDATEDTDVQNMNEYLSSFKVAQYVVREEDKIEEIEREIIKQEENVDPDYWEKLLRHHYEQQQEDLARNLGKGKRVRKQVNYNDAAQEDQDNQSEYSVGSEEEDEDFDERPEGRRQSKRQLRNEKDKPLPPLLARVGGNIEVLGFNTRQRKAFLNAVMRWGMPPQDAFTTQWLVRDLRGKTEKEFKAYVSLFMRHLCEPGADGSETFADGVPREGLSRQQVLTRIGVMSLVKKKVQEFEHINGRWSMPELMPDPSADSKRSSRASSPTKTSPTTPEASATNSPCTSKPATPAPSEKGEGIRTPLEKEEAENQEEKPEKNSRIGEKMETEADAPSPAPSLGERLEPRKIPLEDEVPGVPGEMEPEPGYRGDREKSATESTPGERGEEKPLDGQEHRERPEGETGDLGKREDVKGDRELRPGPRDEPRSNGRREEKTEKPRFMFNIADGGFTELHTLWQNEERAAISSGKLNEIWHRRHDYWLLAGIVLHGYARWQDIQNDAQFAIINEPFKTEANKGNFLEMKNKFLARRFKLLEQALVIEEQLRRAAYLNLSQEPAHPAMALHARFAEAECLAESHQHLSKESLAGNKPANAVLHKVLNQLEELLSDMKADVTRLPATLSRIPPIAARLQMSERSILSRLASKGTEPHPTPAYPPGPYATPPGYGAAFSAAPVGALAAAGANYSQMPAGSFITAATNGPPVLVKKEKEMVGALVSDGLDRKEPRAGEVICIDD
Sequence of UniProt P19397 (P19397 whole entry, looked up): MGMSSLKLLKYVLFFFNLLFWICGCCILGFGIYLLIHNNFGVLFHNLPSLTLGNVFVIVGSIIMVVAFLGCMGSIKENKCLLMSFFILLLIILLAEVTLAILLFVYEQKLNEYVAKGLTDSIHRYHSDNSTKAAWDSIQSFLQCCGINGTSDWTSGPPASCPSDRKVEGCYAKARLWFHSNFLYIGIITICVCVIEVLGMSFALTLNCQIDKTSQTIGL
Sequence of UniProt P05937 (P05937 whole entry, looked up): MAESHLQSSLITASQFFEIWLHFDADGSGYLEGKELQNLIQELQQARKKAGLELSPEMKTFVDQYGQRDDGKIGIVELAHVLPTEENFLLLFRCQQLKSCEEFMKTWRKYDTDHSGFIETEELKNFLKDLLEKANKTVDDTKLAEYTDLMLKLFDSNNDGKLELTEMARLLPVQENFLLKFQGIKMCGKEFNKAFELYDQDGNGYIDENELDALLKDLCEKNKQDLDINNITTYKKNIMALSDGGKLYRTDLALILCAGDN

log2 fold change, inactive:
CDC37L1 (UniProt Q7L3B6) 0.008
CCNB1 (UniProt P14635) 0.013
CIT isoform 4 (UniProt O14578) 0.045
CALCOCO2 isoform 4 (UniProt Q13137) 0.018
CLCN3 isoform 2 (UniProt P51790) 0.089
CHCHD2 (UniProt Q9Y6H1) 0.107
CCNH (UniProt P51946) 0.021
CRK (UniProt P46108) 0.035
CHCHD1 (UniProt Q96BP2) -0.007
CALB1 (UniProt P05937) -0.001
CDK6 (UniProt Q00534) 0
COASY isoform 2 (UniProt Q13057) 0.1
CHD3 isoform 3 (UniProt Q12873) 0.148
CHCHD4 isoform 2 (UniProt Q8N4Q1) 0.102
CASP3 (UniProt P42574) -0.021
CSNK2B (UniProt P67870) -0.024
CSTF3 (UniProt Q12996) 0.012
C4orf33 (UniProt Q8N1A6) 0.023
COCH (UniProt O43405) -0.028
CD53 (UniProt P19397) 0.028
CD55 isoform 7 (UniProt P08174) -0.002
CLASP2 isoform 3 (UniProt O75122) 0.136

Reference: the supplement of paper PMC10849652
